Common to all, as to assay: DAPPL (digital affinity profiling via proximity ligation, sequencing); 10 mM Tris-HCl pH 7.5, 50 mM NaCl, 1 mM DTT, 4% glycerol, room temperature, 30 min; GST-TFs on glutathione beads, 16-mer random dsDNA library, 0.1% formaldehyde crosslink after washing; high values mean tight binding
What all share (conditions): protein: recombinant; tags: N-terminal GST; dsDNA, one strand shown

In one experiment the target is T1, FLI1 (Homo sapiens, UniProt Q01543 1-452).
T1 sequence: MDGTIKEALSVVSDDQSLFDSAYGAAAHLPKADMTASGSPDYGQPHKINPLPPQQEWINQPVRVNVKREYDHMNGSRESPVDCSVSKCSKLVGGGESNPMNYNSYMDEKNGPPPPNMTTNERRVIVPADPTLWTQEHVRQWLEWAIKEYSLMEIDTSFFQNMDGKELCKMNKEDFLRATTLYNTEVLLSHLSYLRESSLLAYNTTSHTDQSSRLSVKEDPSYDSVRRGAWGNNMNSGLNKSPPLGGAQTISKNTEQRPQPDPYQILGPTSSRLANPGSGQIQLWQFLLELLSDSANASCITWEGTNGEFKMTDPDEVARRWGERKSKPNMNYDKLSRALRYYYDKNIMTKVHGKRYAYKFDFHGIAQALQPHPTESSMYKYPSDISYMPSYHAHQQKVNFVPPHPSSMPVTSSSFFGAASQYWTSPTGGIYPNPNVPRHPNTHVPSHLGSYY
Summed up: (§1)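 Sequencing on an Illumina NextSeq500 followed washing, crosslinking with 0.1% formaldehyde, proximity ligation (BsaI/T4 ligase, 1 h, 37 °C) and PCR amplification of pools that had been incubated for 30 min at room temperature with 200 nmole of a random double-stranded 16-mer DNA library in Tris/NaCl/DTT/glycerol buffer. Each pool held DNA-barcoded human transcription factors, expressed in yeast as GST fusions and captured on glutathione beads, plus a tag-only sample. Binding signal is a hexamer's read frequency for a factor divided by its frequency in the tag-only sample.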

For the next experiment, the target named is T2, ELK1 (Homo sapiens, UniProt P19419 1-428).
T2 sequence: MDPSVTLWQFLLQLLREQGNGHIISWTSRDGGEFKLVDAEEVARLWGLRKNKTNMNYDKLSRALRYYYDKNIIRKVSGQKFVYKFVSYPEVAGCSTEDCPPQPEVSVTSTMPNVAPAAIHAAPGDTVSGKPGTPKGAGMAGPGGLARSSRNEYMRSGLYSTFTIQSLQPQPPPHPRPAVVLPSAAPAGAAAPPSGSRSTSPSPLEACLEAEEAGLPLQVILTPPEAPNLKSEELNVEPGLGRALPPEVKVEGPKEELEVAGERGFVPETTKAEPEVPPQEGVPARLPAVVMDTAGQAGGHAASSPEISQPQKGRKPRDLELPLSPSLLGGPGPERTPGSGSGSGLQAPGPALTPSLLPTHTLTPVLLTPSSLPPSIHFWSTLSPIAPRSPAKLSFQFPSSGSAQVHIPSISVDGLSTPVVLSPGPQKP
Put shortly:
as §1

The target of another experiment is T3, GABPA (Homo sapiens, UniProt Q06546 1-454).
T3 sequence: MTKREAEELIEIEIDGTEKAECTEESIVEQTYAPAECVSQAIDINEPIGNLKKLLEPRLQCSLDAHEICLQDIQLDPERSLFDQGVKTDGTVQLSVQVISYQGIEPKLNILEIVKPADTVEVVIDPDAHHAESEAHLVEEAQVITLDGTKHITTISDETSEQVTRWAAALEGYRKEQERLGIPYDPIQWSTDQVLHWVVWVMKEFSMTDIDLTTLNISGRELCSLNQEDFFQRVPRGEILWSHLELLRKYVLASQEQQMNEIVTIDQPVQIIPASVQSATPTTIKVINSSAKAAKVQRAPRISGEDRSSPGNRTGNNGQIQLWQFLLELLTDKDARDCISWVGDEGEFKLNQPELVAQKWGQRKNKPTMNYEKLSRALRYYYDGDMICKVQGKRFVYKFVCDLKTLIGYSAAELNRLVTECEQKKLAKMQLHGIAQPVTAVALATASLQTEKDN
Put shortly:
as §1

A further experiment concerns the target T4, ERG (Homo sapiens, UniProt P11308 1-479).
T4 sequence: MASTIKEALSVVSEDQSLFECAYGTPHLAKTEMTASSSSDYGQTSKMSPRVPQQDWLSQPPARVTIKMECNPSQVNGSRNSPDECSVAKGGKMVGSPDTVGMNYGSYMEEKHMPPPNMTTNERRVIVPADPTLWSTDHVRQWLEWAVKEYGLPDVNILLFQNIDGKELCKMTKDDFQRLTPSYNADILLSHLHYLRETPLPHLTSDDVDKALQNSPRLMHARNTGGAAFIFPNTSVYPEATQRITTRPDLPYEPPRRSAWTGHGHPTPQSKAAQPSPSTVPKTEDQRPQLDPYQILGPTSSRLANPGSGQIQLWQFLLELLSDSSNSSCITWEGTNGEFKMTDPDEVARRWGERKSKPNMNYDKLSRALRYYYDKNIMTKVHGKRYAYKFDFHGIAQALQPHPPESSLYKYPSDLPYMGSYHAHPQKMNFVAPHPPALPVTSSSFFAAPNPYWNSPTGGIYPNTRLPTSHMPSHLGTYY
Put shortly:
as §1

The next experiment has as its target ELF1 (Homo sapiens, UniProt P32519 1-619). Summed up:
as §1

The target in another experiment is T5, EHF (Homo sapiens, UniProt Q9NZC4 1-300).
T5 sequence: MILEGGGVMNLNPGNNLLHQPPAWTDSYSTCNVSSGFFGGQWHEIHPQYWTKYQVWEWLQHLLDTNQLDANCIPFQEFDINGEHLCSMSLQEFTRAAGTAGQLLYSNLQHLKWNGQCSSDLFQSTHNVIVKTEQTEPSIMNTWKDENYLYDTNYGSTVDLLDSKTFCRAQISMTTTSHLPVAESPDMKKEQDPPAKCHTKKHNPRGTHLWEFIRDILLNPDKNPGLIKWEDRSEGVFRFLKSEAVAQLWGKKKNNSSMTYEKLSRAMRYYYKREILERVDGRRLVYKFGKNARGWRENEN
Summed up:
as §1

For another experiment, the target named is SPIB (Homo sapiens, UniProt Q01892 1-262). Summed up: as §1
SPIB, sequence (Q01892 whole entry): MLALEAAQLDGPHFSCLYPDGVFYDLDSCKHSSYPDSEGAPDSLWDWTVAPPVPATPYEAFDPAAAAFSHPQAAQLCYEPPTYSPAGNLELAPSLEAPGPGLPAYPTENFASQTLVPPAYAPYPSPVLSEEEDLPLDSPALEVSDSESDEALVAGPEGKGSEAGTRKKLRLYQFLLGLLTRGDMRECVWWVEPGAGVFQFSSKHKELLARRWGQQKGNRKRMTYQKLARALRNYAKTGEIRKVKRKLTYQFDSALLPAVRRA
In another experiment the target is T6, ELK3 (Homo sapiens, UniProt P41970 1-407).
T6 sequence: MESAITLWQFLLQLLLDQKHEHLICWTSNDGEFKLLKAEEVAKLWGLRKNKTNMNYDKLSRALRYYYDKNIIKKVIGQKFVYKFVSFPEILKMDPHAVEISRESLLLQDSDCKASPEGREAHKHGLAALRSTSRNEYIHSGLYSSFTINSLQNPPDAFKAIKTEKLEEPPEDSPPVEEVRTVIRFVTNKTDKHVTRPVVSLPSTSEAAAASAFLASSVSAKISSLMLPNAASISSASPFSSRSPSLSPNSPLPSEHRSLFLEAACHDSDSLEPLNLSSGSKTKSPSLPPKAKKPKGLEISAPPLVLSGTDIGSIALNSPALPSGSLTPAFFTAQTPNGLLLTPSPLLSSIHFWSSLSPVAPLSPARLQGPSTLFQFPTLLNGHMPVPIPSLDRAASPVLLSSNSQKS
Summed up:
as §1

The target of another experiment is T7, FEV (Homo sapiens, UniProt Q99581 1-238).
T7 sequence: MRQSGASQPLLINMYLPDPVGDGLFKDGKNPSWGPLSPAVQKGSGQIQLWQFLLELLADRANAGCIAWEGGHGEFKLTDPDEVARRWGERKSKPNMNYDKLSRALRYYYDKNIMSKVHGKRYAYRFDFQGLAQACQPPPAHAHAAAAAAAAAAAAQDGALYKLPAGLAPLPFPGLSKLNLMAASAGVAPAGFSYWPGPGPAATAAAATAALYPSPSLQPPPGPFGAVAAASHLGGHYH
Put shortly:
as §1

A further experiment addresses ETV5 (Homo sapiens, UniProt P41161 1-510). Summed up:
as §1

In the next experiment the target is T8, SPIC (Homo sapiens, UniProt Q8N5J4 1-248).
T8 sequence: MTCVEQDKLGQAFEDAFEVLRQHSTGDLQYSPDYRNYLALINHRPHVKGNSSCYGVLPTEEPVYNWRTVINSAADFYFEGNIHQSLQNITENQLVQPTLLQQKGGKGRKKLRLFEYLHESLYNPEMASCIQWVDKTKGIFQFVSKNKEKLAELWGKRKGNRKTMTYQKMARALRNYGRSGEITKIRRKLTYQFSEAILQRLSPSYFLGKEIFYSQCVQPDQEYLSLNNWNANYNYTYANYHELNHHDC
Summed up:
as §1

A further experiment deals with ELF4 (Homo sapiens, UniProt Q99607 1-663). Put shortly:
as §1

The target of another experiment is T9, ELK4 (Homo sapiens, UniProt P28324-2 1-405).
T9 sequence: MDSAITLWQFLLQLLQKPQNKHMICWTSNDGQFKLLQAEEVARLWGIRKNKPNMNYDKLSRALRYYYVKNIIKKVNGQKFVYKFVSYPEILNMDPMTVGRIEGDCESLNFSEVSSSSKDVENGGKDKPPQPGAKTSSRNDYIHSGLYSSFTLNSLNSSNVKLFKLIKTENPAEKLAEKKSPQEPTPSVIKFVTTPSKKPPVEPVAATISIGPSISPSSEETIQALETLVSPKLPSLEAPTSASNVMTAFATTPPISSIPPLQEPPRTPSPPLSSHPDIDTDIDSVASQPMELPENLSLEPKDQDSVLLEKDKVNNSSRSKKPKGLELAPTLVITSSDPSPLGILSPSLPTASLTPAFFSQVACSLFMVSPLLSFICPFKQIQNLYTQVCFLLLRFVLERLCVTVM
Put shortly: as §1

The target in a further experiment is T10, ETV2 (Homo sapiens, UniProt O00321 1-342).
T10 sequence: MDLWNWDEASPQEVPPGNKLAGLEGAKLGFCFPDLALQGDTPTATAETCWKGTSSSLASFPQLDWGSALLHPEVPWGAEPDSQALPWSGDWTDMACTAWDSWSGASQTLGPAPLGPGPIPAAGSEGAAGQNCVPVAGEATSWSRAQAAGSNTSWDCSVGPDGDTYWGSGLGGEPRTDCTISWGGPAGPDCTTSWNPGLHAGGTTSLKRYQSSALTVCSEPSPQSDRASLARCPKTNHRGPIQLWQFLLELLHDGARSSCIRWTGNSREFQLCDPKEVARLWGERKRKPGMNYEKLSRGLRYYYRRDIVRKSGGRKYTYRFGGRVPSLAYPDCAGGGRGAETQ
Put shortly:
as §1

The next experiment addresses T11, ELF3 (Homo sapiens, UniProt P78545 1-371).
T11 sequence: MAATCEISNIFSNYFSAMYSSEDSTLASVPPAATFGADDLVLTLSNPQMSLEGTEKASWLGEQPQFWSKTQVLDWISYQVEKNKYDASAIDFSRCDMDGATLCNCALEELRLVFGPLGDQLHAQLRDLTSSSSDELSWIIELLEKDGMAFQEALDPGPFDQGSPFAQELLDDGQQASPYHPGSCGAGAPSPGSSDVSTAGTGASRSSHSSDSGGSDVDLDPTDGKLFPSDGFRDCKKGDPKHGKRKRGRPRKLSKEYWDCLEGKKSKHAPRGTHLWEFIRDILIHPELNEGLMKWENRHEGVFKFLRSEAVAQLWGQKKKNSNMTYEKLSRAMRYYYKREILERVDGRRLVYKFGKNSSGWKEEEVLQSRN
Put shortly:
as §1

For another experiment, the target named is ETV1 (Homo sapiens, UniProt P50549 1-477). Put shortly:
as §1

Another experiment concerns the target SPI1 (Homo sapiens, UniProt P17947 1-270). Summed up:
as §1

ELF1, sequence (P32519 whole entry): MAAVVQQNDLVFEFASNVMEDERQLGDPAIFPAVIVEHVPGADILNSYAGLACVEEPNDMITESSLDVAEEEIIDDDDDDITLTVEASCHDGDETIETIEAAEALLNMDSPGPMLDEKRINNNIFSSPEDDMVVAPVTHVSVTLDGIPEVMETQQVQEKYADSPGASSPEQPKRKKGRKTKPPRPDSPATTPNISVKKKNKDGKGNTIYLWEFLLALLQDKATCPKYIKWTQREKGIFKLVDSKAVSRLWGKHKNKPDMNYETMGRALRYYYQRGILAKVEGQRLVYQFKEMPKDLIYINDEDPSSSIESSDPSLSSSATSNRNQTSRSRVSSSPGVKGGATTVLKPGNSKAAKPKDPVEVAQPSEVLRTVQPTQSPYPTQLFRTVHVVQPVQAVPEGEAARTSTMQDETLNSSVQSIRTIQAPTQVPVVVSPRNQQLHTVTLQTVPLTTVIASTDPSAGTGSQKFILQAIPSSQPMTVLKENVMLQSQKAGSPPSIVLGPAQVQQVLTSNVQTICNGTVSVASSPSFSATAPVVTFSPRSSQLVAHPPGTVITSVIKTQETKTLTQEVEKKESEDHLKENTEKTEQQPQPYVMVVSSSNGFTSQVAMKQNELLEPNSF
ETV1, sequence (P50549 whole entry): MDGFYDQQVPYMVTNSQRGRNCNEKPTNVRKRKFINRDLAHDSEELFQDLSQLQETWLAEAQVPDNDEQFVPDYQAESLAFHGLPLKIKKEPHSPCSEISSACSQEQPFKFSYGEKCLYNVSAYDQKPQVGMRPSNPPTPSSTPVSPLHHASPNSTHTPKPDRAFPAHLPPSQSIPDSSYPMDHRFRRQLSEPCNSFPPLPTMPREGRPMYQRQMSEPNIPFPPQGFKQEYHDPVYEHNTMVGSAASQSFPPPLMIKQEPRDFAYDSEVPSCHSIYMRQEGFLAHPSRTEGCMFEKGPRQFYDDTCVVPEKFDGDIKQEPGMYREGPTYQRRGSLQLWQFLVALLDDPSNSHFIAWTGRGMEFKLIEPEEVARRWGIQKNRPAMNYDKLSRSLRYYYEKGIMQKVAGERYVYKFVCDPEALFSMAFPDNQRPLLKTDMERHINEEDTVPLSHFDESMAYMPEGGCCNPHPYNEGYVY
ETV5, sequence (P41161 whole entry): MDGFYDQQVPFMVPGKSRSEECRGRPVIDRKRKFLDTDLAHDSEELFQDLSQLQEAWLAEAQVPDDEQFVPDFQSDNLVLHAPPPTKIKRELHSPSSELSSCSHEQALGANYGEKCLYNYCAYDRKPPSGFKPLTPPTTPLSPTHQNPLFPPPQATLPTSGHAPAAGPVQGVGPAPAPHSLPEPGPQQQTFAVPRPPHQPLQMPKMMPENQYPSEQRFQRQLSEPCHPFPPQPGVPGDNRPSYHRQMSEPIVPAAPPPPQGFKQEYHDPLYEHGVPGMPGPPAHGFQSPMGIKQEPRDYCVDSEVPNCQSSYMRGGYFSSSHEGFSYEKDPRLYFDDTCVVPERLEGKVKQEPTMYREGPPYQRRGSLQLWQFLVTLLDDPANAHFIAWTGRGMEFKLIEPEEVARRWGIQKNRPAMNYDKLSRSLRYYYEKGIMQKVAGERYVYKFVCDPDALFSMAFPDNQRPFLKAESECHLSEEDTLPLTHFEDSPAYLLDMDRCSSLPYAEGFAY
ELF4, sequence (Q99607 whole entry): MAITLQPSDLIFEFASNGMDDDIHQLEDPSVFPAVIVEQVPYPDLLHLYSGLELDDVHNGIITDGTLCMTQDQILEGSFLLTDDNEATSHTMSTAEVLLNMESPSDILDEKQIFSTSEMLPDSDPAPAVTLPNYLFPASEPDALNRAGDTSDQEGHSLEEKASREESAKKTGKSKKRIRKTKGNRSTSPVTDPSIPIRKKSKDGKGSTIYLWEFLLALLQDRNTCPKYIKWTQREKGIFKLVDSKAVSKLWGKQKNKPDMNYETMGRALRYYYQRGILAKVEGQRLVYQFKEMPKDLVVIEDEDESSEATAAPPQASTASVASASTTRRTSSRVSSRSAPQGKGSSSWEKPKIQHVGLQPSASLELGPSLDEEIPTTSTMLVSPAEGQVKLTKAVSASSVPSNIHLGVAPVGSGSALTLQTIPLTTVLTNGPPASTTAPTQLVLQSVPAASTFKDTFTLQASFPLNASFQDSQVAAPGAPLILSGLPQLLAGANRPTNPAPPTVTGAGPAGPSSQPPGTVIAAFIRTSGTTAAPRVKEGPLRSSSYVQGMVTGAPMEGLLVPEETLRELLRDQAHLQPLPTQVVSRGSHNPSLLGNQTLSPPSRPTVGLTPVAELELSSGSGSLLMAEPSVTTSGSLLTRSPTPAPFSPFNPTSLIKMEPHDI

On to CACCTC, for which the binding signal was 1.12 fold enrichment (6-mer frequency, TF over GST control) with FLI1; 1.15 fold enrichment (6-mer frequency, TF over GST control) in the experiment with ELK1; 1.2 fold enrichment (6-mer frequency, TF over GST control) in the experiment with GABPA; 1.17 fold enrichment (6-mer frequency, TF over GST control) with ERG; 1.2 fold enrichment (6-mer frequency, TF over GST control) with ELF1; 1.27 fold enrichment (6-mer frequency, TF over GST control) with EHF. Moreover, the binding signal with SPIB was 1.1 fold enrichment (6-mer frequency, TF over GST control); with ELK3, 1.09 fold enrichment (6-mer frequency, TF over GST control); with FEV, 1.11 fold enrichment (6-mer frequency, TF over GST control); in the experiment with ETV5, 1.13 fold enrichment (6-mer frequency, TF over GST control); in the experiment with SPIC it was 1.22 fold enrichment (6-mer frequency, TF over GST control); with ELF4 it was 1.23 fold enrichment (6-mer frequency, TF over GST control). Further, the binding signal is 1.14 fold enrichment (6-mer frequency, TF over GST control) in the experiment with ELK4; 1.2 fold enrichment (6-mer frequency, TF over GST control) with ETV2; 1.1 fold enrichment (6-mer frequency, TF over GST control) in the experiment with ELF3; 1.19 fold enrichment (6-mer frequency, TF over GST control) in the experiment with ETV1.

For the sequence GTATGG, the binding signal in the experiment with FLI1 was 1.12 fold enrichment (6-mer frequency, TF over GST control); with ELK1, 1.04 fold enrichment (6-mer frequency, TF over GST control); with GABPA it was 1.04 fold enrichment (6-mer frequency, TF over GST control); with ELF1 it was 1.08 fold enrichment (6-mer frequency, TF over GST control); with EHF, 1.05 fold enrichment (6-mer frequency, TF over GST control); with SPI1, 1.06 fold enrichment (6-mer frequency, TF over GST control). Besides, the binding signal with SPIB was 1.1 fold enrichment (6-mer frequency, TF over GST control); with FEV, 1.01 fold enrichment (6-mer frequency, TF over GST control); with ETV5, 1.02 fold enrichment (6-mer frequency, TF over GST control); with SPIC, 1.08 fold enrichment (6-mer frequency, TF over GST control); in the experiment with ELF4 it was 1.02 fold enrichment (6-mer frequency, TF over GST control); in the experiment with ELK4, 1.01 fold enrichment (6-mer frequency, TF over GST control). The binding signal with ETV2 is 1.03 fold enrichment (6-mer frequency, TF over GST control); with ELF3, 1.04 fold enrichment (6-mer frequency, TF over GST control); with ETV1, 1.16 fold enrichment (6-mer frequency, TF over GST control).

The values are drawn from publication PMC7862700, “An all-to-all approach to the identification of sequence-specific readers for epigenetic DNA modifications on cytosine”.
